High-throughput results as filed in PubChem.
sEH inhibitor: blocks human soluble epoxide hydrolase activity | recombinant human sEH enzymatic activity assay | inhibition, % at 2 µM | actives 0.34% (n = 91,000) | AID 707; in the data active = inhibition above about 80%
Target sequence (P34913 whole entry, looked up): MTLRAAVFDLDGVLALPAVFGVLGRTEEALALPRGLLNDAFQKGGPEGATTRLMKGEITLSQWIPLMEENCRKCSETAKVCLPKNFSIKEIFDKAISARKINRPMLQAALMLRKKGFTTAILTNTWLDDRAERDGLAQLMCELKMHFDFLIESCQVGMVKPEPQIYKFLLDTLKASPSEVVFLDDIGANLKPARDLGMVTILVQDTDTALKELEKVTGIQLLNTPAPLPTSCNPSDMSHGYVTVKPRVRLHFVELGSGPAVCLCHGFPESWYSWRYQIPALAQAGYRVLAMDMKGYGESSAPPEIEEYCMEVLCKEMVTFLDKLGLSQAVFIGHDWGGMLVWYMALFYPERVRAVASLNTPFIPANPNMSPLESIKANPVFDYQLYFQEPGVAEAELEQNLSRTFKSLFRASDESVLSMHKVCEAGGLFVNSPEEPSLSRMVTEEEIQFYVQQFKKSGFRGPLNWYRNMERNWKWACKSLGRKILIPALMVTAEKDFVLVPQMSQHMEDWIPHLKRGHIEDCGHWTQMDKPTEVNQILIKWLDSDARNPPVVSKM
CYP2C9 inhib: human CYP2C9 inhibition; P11712; CYP2C9 Supersomes, luciferin-H conversion, luminescence; inhibition, % at 5 µM; actives 20% (n = 96,000);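 active = blocking of liver enzyme CYP2C9 beyond about 50% at 5 µM, limit read from the data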
CYP2C19 inh: blocks human cytochrome P450 2C19 | CYP2C19 Supersomes, luciferin-H EGE luminescence, 30 min | inhibition, % at 5 µM | actives 21% (n = 96,000) | AID 778;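 active = CYP2C19 inhibition above a set limit at 5 µM in the primary screen, cut at about 50% in these data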
CYP2C9 activ: CYP2C9 (human) activation. recombinant CYP2C9, luciferin-H conversion, luminescence; active compounds read high; factor 1 = untreated enzyme, 0 = blocked. actives 1.4% (n = 96,000). activation factor at 5 µM. P11712;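 active = activation factor of 2 or more for CYP2C9 at a 5 µM dose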
CYP2C19 activ: cytochrome P450 2C19 (human) activation. P33261. recombinant CYP2C19, luciferin-H EGE luminescence; active compounds read high; 0 = fully inhibited enzyme, 1 = untreated enzyme. activation factor at 5 µM. 96,000 tested, under 10 active. AID 1025;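 active = activation factor of at least 2 at 5 µM in the primary screen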
sEH activator: activators of human soluble epoxide hydrolase; P34913; purified human sEH enzymatic activity, activator screen; activation, % at 2 µM; actives 0.04% (n = 91,000); AID 717; in the data active = activation above about 37%
Large screens that a line does not name were inactive. Only some compounds are listed: those with a hit (about 27% of all), similar ones and a draw of the others.

O=C(CSc1nnc(-c2cc(-c3cccs3)nc3ccccc23)o1)NC1CCCCC1	CYP2C9 inhib 50
Cc1cc(=O)oc(C)c1C(=O)Nc1c(C)n(C)n(-c2ccccc2)c1=O	none (no result: sEH inhibitor, sEH activator)
O=C1CCCc2c1cc(-c1ccccc1)n2-c1ccccc1	none
CC(=O)N(CC1CCCO1)c1nnc(-c2ccccn2)s1 (stereo unspecified)	none
CC(C)(C)n1nnnc1C(c1ccncc1)N1CCN(c2ccc(O)cc2)CC1 (stereo unspecified)	CYP2C9 inhib 75.7
CCCOC(=O)C1=C(C)NC2=C(C(=O)CCC2)C1c1cccs1 (stereo unspecified)	CYP2C9 inhib 71, CYP2C19 inh 78
c1cc(N2CCCC2)ccc1C(c1nnnn1C1CCCCC1)N1CCOCC1 (stereo unspecified)	none
O=C1NC(c2ccccc2)(C(F)(F)F)C(=O)N1Cc1cccnc1 (stereo unspecified)	CYP2C9 inhib 51, CYP2C19 inh 84
Cc1cc(NC(=O)COC(=O)C(Nc2ccc(C(F)(F)F)cc2Cl)C(C)C)no1 (stereo unspecified)	CYP2C9 inhib 52.1, CYP2C19 inh 56.9
C=CCn1c(SCC(=O)c2ccccc2)nnc1-c1cc2ccccc2o1	CYP2C19 inh 77.8 (no result: sEH inhibitor, sEH activator)
O=C(N1CCN(c2cccc(Cl)c2)CC1)C1(S(=O)(=O)c2ccc(Cl)cc2)CC1	CYP2C19 inh 57
COCCCN1C(=O)c2ccc(C(=O)NCc3ccco3)cc2C1=O	none
COC(=O)C1=C(C)N(CCc2ccc(OC)c(OC)c2)C(=O)C1	CYP2C19 inh 65
CCCCNC(=O)OCC(CC)NC(=O)OC(C)C (stereo unspecified)	CYP2C19 inh 53
COc1ccc(C2=NOC(C(=O)N3CCCc4ccccc43)C2)cc1 (stereo unspecified)	CYP2C9 activ 2.2
O=C1C(Cl)=C(Nc2ccccc2O)C(=O)N1c1ccccc1	none
CC(C)(C)n1nc2c(c1NC(=O)Cc1cccs1)CSC2	CYP2C9 inhib 76.5 (no result: sEH inhibitor, sEH activator)
COc1ccc(S(=O)(=O)N(C)CC(=O)NC2CC2)cc1	CYP2C9 activ 2.5
CCCC(=O)NNc1cc(=O)c2c(=O)n(C)c(=O)n(C)c2[nH]1	none
CCOc1cc(C=O)ccc1OCCSc1ccc(Cl)cc1	CYP2C9 inhib 81
Cc1nc2ccccc2n1CCc1nc2c3ccccc3nc(SCC#N)n2n1	none
Cc1ccc(C(=O)CCNc2ccc(Br)cc2)o1	CYP2C19 inh 91
Cc1ccc2occ(C(c3nnnn3C3CCCC3)N3CCN(C(=O)c4ccco4)CC3)c(=O)c2c1 (stereo unspecified)	CYP2C9 inhib 83, CYP2C19 inh 82
O=C(CCCCCN1C(=O)C2C3C=CC(C3)C2C1=O)Nc1nccs1 (stereo unspecified)	none (no result: sEH inhibitor, sEH activator)
Cc1ccc(-c2c(C#N)c(N)n(-c3ccc(C)cc3)c(=O)c2C#N)cc1	none
COC(=O)C1=C(C)N(c2cccc(C(C)=O)c2)C(=O)C1	none
NC(=O)CSc1nnc(-c2cccs2)n1-c1ccccc1	none
CCOC(=O)COc1ccc(S(=O)(=O)NCCC2=CCCCC2)cc1	none
COC(=O)c1ccc(/C=N/OCC(=O)NC2CCCCCCC2)cc1	CYP2C9 inhib 65
COC(=O)c1ccc(-c2ccco2)n1Cc1cccc(C)c1	CYP2C9 inhib 81, CYP2C19 inh 60
CCn1c(O)c(/C=N/N=C/c2ccccc2)c2ccc(C3=NNC(=O)CC3)cc21	CYP2C9 inhib 64.1
CCC(C)NC(=O)CO/N=C/c1ccc(C(=O)OC)cc1 (stereo unspecified)	CYP2C9 inhib 69
CCc1[nH]nc2c1C(Cc1ccccc1)C(C#N)=C(N)O2 (stereo unspecified)	CYP2C19 inh 53.2
COc1ccc(S(=O)(=O)NCCCCNS(=O)(=O)c2ccc(OC)cc2)cc1	none
O=S(=O)(NCc1cccnc1)c1cccs1	none
CC(C)CN(C(=O)c1ccc(=O)n(C)n1)c1nc2ccccc2s1	CYP2C9 inhib 83.5, CYP2C19 inh 89.8
C=C(C)c1cccc(C(C)(C)NC(=O)N2CCOCC2)c1	CYP2C19 inh 55.9
O=C(CCCNS(=O)(=O)c1cccc2nsnc12)NCc1ccc(F)cc1	none
O=C(CSCc1ccccc1)N1CCN(Cc2ccc3c(c2)OCO3)CC1	none (no result: CYP2C9 inhib, CYP2C19 inh, CYP2C9 activ, CYP2C19 activ)
CCOC(=O)c1sc(NC(=O)CSc2nnc(-c3ccco3)n2CC)c(C(=O)OCC)c1C	CYP2C9 inhib 96
O=S(=O)(c1ccc2c(c1)nc1n2CCC1)N1CCOCC1	none (no result: CYP2C9 inhib, CYP2C19 inh, CYP2C9 activ, CYP2C19 activ)
